From PubChem BioAssay (NCI) come the findings set out here.

The panel holds about 83,000 compounds, 20% with a hit somewhere; the sample as a whole holds those more often.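 Interpretation: 100, growth as untreated; towards 0, rising growth inhibition; 0, no net growth; 0 to -100, cell death. Compounds scoring below 10 were considered active.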 A number with no mark means an inactive call. Calls of active or inactive are those of the source.

Among the test systems are T-47D breast; BT-549 breast; MDA-MB-435 melanoma; SW-620 colon; MCF7 breast; HCT-116 colon; HCC-2998 colon; KM12 colon.
Common to all, as to test: NCI-60 one-dose screen, 48 h (100 = growth as untreated, 0 = no growth, -100 = all killed)
What all share (details): 10 µM unless noted

Turning to `O=C(/C=C/c1ccccc1)c1cccc(O)c1`, the growth in the assay with T-47D breast was 97.9%; in the assay on BT-549 breast it was 80.4%; in the assay on MDA-MB-435 melanoma it was 57.1%; in the assay with SW-620 colon, 65.4%; in the assay on MCF7 breast, 14.9%; in the assay with HCT-116 colon, -71.6% (active). For the same compound, the growth in the assay on HCC-2998 colon is 102%; in the assay with KM12 colon it was -29.4% (active).
As for `COc1cc(-c2nn(-c3cccc(NC(=O)c4ccccc4)c3)cc2-c2ccncc2)ccc1Cl`, the growth was 21.8% in the assay with T-47D breast; 1.29% (active) in the assay with BT-549 breast; -57.9% (active) with MDA-MB-435 melanoma; 18.4% in the assay on SW-620 colon; 4.67% (active) with MCF7 breast; 8.58% (active) with HCT-116 colon. For the same compound, the growth was 20.1% in the assay on HCC-2998 colon and 12.3% in the assay on KM12 colon.
Turning to `COc1cc(C(=O)/C=C/c2c(C)n([O-])c3ccc(C(F)(F)F)cc3[n+]2=O)cc(OC)c1OC`, the growth is 18.3% in the assay on T-47D breast; 80.6% in the assay with BT-549 breast; 94.1% in the assay on MDA-MB-435 melanoma; 26% with SW-620 colon; 45.4% with MCF7 breast; 21.1% in the assay on HCT-116 colon. Besides, the growth is 105% with HCC-2998 colon and 91.4% with KM12 colon.
Turning to `COc1ccc(-c2ccc(C)n2-c2ccc(-c3nc4cc(Cl)ccc4s3)cc2)cc1`, the growth with T-47D breast is 66.8%; in the assay with BT-549 breast it was 116%; with MDA-MB-435 melanoma it was 95.1%; in the assay with SW-620 colon, 103%; in the assay with MCF7 breast it was 48.3%; in the assay on HCT-116 colon, 97.4%. Further, the growth in the assay with HCC-2998 colon is 92.3%; with KM12 colon, 89.1%.
In the case of `CCNc1nc(S(=O)(=O)CC)nc2ccccc12`, the growth was 92.4% in the assay with T-47D breast; 91.2% with BT-549 breast; 81.9% with MDA-MB-435 melanoma; 106% in the assay with SW-620 colon; 95.8% in the assay on MCF7 breast; 91.7% in the assay with HCT-116 colon. The growth in the assay on HCC-2998 colon was 115%; in the assay with KM12 colon it was 94.9%.
As to `COc1cc(NC(N)=NCCC(C)(C)c2ccc(C(F)(F)F)cc2)ncc1C#N`, the growth was -2.85% (active) with T-47D breast; 53.9% with BT-549 breast; 17% in the assay with MDA-MB-435 melanoma; -0.0248% (active) in the assay with SW-620 colon; -31.3% (active) with MCF7 breast; -75.7% (active) with HCT-116 colon. Further, the growth is -77.8% (active) in the assay with HCC-2998 colon and 15.4% in the assay with KM12 colon.
Take `O=C1CCCCC1(c1ccccc1)c1ccccc1`: the growth in the assay with T-47D breast was 95%; with BT-549 breast, 114%; in the assay with MDA-MB-435 melanoma, 101%; in the assay on SW-620 colon, 101%; in the assay with MCF7 breast, 105%; in the assay on HCT-116 colon it was 98.4%. Further, the growth in the assay with HCC-2998 colon was 92.2%; with KM12 colon, 100%.
As for `CC(C)C(C(=O)NCCN1CCOCC1)N1C(=O)/C(=C/c2ccc(Br)cc2)SC1=S` (stereo not drawn), the growth in the assay on T-47D breast was 94.1%; in the assay with BT-549 breast, 99%; with MDA-MB-435 melanoma, 101%; in the assay on SW-620 colon, 102%; in the assay with MCF7 breast, 95.3%; with HCT-116 colon, 94.8%. In addition, the growth is 107% with HCC-2998 colon and 99.7% in the assay on KM12 colon.
Take `COc1cc2c(=O)n(C3CCCCCC3)c3c4cc[nH]c4ncc3c2cc1OC`: the growth is 84.8% with T-47D breast; 52.3% with BT-549 breast; 86.9% in the assay on MDA-MB-435 melanoma; 70.8% in the assay with SW-620 colon; 49.9% in the assay on MCF7 breast; 72.6% in the assay on HCT-116 colon. For the same compound, the growth in the assay with HCC-2998 colon is 117%; in the assay on KM12 colon, 24.4%.
As for `COc1ccc(-c2ccc(C)n2-c2ccc(-c3nc4ccccc4s3)cc2)cc1`, the growth with T-47D breast was 73.3%; in the assay on BT-549 breast, 108%; with MDA-MB-435 melanoma, 89.6%; in the assay on SW-620 colon, 89.6%; with MCF7 breast, 92.7%; in the assay with HCT-116 colon it was 85.5%. Also, the figures for the growth in the assay on HCC-2998 colon and in the assay with KM12 colon were 91.7% and 86.3%, respectively.
Regarding `Oc1ccccc1/C=N/NC(=S)NC1CC2C=CC1C2` (stereo not drawn), the growth in the assay on T-47D breast is 79.9%; in the assay with BT-549 breast, 61%; in the assay with MDA-MB-435 melanoma, 11.9%; in the assay with SW-620 colon it was 45.5%; with MCF7 breast it was 80.7%; in the assay on HCT-116 colon it was 42.9%. Further, the growth in the assay on HCC-2998 colon was 66.5%; in the assay with KM12 colon, 53%.
For the compound `C=C[C@@H]1C[C@H](O)Cc2cc(F)ccc2N1`, the growth in the assay with T-47D breast is 108%; in the assay on BT-549 breast, 96.9%; in the assay on MDA-MB-435 melanoma it was 93.8%; in the assay on SW-620 colon, 98.7%; in the assay on MCF7 breast, 107%; in the assay on HCT-116 colon it was 103%. Also, the growth is 96.2% with HCC-2998 colon and 100% in the assay on KM12 colon.
Turning to `NC1=NN(O)C2=CC([N+](=O)[O-])C=CC2=N1` (stereo not drawn), the growth with T-47D breast was 101%; in the assay with BT-549 breast it was 104%; in the assay with MDA-MB-435 melanoma, 109%; in the assay on SW-620 colon, 110%; in the assay on MCF7 breast, 96.1%; with HCT-116 colon, 107%. Also, the growth in the assay with HCC-2998 colon was 97.2%; in the assay on KM12 colon, 103%.
With `O=[N+]([O-])c1ccc(-c2cn(-c3ccccc3)c(-c3ccccc3)n2)cc1`, the growth with T-47D breast was 65.9%; in the assay with BT-549 breast, 96%; in the assay with MDA-MB-435 melanoma, 100%; in the assay with SW-620 colon it was 95%; in the assay with MCF7 breast it was 74.4%; in the assay with HCT-116 colon, 87.1%. For the same compound, the results for the growth in the assay on HCC-2998 colon and with KM12 colon were 104% and 94.4%, respectively.
Turning to `Fc1ccc(-c2nc(-c3nc4ncccc4[nH]3)cc3c2[nH]c2ccccc23)cc1F`, the growth in the assay with T-47D breast was 51.7%; in the assay on BT-549 breast, 84%; in the assay with MDA-MB-435 melanoma, 66.1%; in the assay on SW-620 colon it was 102%; in the assay with MCF7 breast it was 38.7%; in the assay on HCT-116 colon, 30.3%. The results for the growth in the assay on HCC-2998 colon and in the assay with KM12 colon were 100% and 71.9%, respectively.
Turning to `N/C(=N\S(=O)(=O)c1ccccc1)Nc1nc2ccccc2s1`, the growth with T-47D breast was 75.9%; in the assay with BT-549 breast it was 95.5%; in the assay on MDA-MB-435 melanoma, 101%; with SW-620 colon, 99.6%; in the assay on MCF7 breast, 90.6%; in the assay with HCT-116 colon, 97.5%. The growth in the assay on HCC-2998 colon was 107%; with KM12 colon, 93%.
